Assay [1] is described as follows: UWB1.289 Cancer Cell Toxicity qHTS against the NCATS CANVASS Library (AID 1347347). Further: nearly all actives have a fitted effect of over 60% in size. The procedure, abridged: (§1)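 Toxicity is measured over 72 h of compound exposure at 37 degrees C under 5% CO2. Each well holds 1000 cells, pre-incubated for 4 hours before dosing across an 11-point range. CellTiter-Glo luminescence gives viability.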
The nature of assay [2]: OV-SAHO Cancer Cell Toxicity qHTS against the NCATS CANVASS Library (AID 1347348). Further: nearly all actives have a fitted effect of over 55% in size. Further: potency means the concentration at half of the fitted maximal effect. Summed up:
as §1
On the technique in general: In qHTS, concentration-response curves come from the screen itself.

A short description of assay [3]: Panc-1005 Cancer Cell Toxicity qHTS against the NCATS CANVASS Library (AID 1347349). Further: nearly all actives have a fitted effect of over 60% in size. Further: potency means the concentration at half of the fitted maximal effect. The procedure, abridged:
as §1

Assay [4] can be described thus: A2780 Cisplatin Sensitive Ovarian Cancer Cell Toxicity qHTS against the NCATS CANVASS Library (AID 1347353). Further: nearly all actives have a fitted effect of over 60% in size. Further: potency means the concentration at half of the fitted maximal effect. The procedure, abridged: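 Cells are plated at 750 per well and rest for 4 hours. Compounds are added across eleven concentrations, and incubated 72 hours before ATP is quantified by luminescence.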
Assay [5] is described as follows: UWB1.289-WTBRCA1 Cancer Cell Toxicity qHTS against the NCATS CANVASS Library (AID 1347354). Further: potency means the concentration at half of the fitted maximal effect. The procedure, abridged: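 First, 1000 cells go into each well and rest for 4 hours. Next, an 11-point dilution range is pinned in. Plates then incubate 72 hours before CellTiter-Glo addition and luminescence reading.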
In assay [6] the test system is NAD(P)H diaphorase (Clostridium kluyveri). The assay can be described thus: Diaphorse counterscreen qHTS: Assay Interference Panel against the NCATS CANVASS Library (AID 1347362). The procedure, abridged: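 Clostridium kluyveri diaphorase in PBS + 0.01% Tween-20 preincubated 15 min with compounds. Resazurin and NADH then added for 5 min at room temperature in the dark; resorufin fluorescence read (ex 525, em 598).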

Assay [7] in a line: KB-8-5-11 Cancer Cell Toxicity qHTS against the NCATS CANVASS Library (AID 1347364). Further: nearly all actives have a fitted effect of over 75% in size. Further: potency means the concentration at half of the fitted maximal effect. The procedure, abridged: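 Terse: KB-8-5-11, 500 cells/well, 72 hr, 37C/5% CO2, 11-pt titration, CellTiter-Glo readout; confirmatory runs ± 1uM tariquidar in medium.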
The nature of assay [8]: SDT Cancer Cell Toxicity qHTS against the NCATS CANVASS Library (AID 1347365). Further: nearly all actives have a fitted effect of over 60% in size. Further: potency means the concentration at half of the fitted maximal effect. Summed up: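 Cytotoxicity is measured from cellular ATP: compounds in an 11-point concentration series are pinned onto SDT cells, incubated 72 hr at 37C, then CellTiterGlo is added and luminescence read.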
Assay [9] in a line: G06 Cancer Cell Toxicity qHTS against the NCATS CANVASS Library (AID 1347368). Further: nearly all actives have a fitted effect of over 60% in size. Further: potency means the concentration at half of the fitted maximal effect. Summed up:
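Cells were plated at 500 per well, then compounds were added over an 11-point range. After 72 hr at 37C, CellTiterGlo was added and luminescence measured as ATP content.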

Assay [10] in a line: qHTS for ATAD5 Antagonist screened against the NCATS CANVASS Library (AID 1347370). Further: nearly all actives have a fitted effect of over 65% in size. Further: potency means the concentration at half of the fitted maximal effect. Summed up: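 Compounds (11-point) co-dosed with 10 µM 5-FUrd for 16 h at 37 °C onto HEK293T-ATAD5 luciferase reporter cells. Viability measured by CellTiter-Fluor fluorescence, then ATAD5 reporter signal by luminescence.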
Assay [11] in a line: qHTS for Hypoxia signaling pathway (HIF-1) antagonists against the NCATS CANVASS Library (AID 1347374). Further: nearly all actives have a fitted effect of over 60% in size. Further: potency means the concentration at half of the fitted maximal effect. The procedure, abridged:
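Antagonism scored as loss of CoCl2-driven (60 uM stock added) HRE beta-lactamase signal, read by CCF4 FRET at 460/530 nm. Compounds were tested in an 11-point series on ME-180 reporter cells for 17 hrs at 37C, with parallel CellTiter-Glo cytotoxicity.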

A short description of assay [12]: qHTS for Hypoxia signaling pathway (HIF-1) agonists against the NCATS CANVASS Library (AID 1347375). Further: potency means the concentration at half of the fitted maximal effect. Summed up:
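Cells plated and rested 5 h, compounds pinned in DMSO across 11 concentrations, incubated 17 h at 37C, loaded with CCF4-AM for 2 h, fluorescence read at 460 and 530 nm, then CellTiter-Glo luminescence measured for viability and normalization.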

The nature of assay [13]: Cytotoxicity qHTS for assessment of Hepg2 cells membrane integrity screened against the NCATS CANVASS Library (AID 1347387). The procedure, abridged: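 Cells were seeded at 2000 per well and left overnight to attach. Compounds were pin-transferred to give 0.59 nM - 46 uM in an 11-point series and incubated 5 hr at 37C. CytoTox-ONE reagent was added and, after 10 min at room temperature, fluorescence (ex 560, em 590 nm) was read.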

Assay [14] is described as follows: Vero-766 cells viability qHTS against the NCATS CANVASS Library: Counterscreen for Zika virus inhibition assay (AID 1347394). The procedure, abridged:
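Vero 766, no virus; 1000 cells/well; o/n attach; cpd 11-pt; 72 h, 37C, 5% CO2; CTG luminescence; cell-free media wells = 100% inhibition.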

The nature of assay [15]: qHTS for inhibitors of Wild type Zika virus screened against the NCATS CANVASS Library (AID 1347396).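 Further: ATP luminescence of surviving cells so rescue from viral cell killing; series mostly up to about 46 µM.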 The procedure, abridged:
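Luminescent CellTiter Glo read-out of virus-induced cytotoxicity, 72 h post-infection, in Vero 766 cells. Compounds were tested at 11 concentrations; uninfected, vehicle-treated wells defined 100% inhibition.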

Assay [16] can be described thus: Redox Reaction Profiling qHTS: Assay Interference Panel against the NCATS CANVASS Library (AID 1347401). Summed up:
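Fluorescence read-out (525 nm excitation, 598 nm emission) at time zero and after 15 min in the dark tracked resorufin formation. Mix: 5 uM resazurin, 200 uM DTT, HEPES pH 7.3 buffer with NaCl.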

A short description of assay [17]: qHTS for activators of dead-cell proteases activity screened against the NCATS CANVASS Library (AID 1347392).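 Further: luminescence from protease leaking out of membrane-damaged cells cleaving impermeant substrate; rising signal means more cytotoxicity.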 The procedure, abridged:
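HepG2, 2000 cells/well, 18 h attach; cpd 11-pt, 5 h 37C 5% CO2; CytoTox-Glo (AAF-aminoluciferin) 15 min RT; luminescence read.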

A short description of assay [18]: qHTS for activators of Nrf2/ARE signaling pathway screened against the NCATS CANVASS Library (AID 1347391). Further: nearly all actives have a fitted effect of over 60% in size. Further: potency means the concentration at half of the fitted maximal effect. The procedure, abridged: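 Beta-lactamase reporter signal, read as 460 and 530 nm emission under 405 nm excitation after 2 h CCF4 loading, reflected ARE activation in HepG2 cells treated 16 h with an 11-point series.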
Assay [19] in a line: HEK293 18hr Apoptosis Induction qHTS against the NCATS CANVASS Library (AID 1347357). Summed up: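 Cells seeded at 500/well in DMEM + 10% FBS. Compounds pinned, 11 concentrations. 18 h, 37 degrees C/5% CO2. Caspase-Glo 3/7 added, 15 min RT dark, luminescence read.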

Inconclusive results are not listed. A number with no mark means an inactive call. Active and inactive are the calls of the source. The call rests on the fitted dose curve; in most records, active means well fitted curve in the direction sought with a large enough effect; inconclusive means small, poorly fitted or top-dose-only effect, or another doubt; inactive means no such curve, though single readings can be large; an effect the other way counts as inactive or inconclusive.

With `C[C@@H](CCC[C@]1(C)C(=O)C=C[C@]23C[C@H]4C[C@H](O[C@@]4(C)C2)C31)C(=O)N[C@@H](CO)C(=O)O` (stereo partly specified), the Potency result in [1], in assay [2], in assay [3], in assay [4], in [5] and in [6] was “inactive” in each case. The Potency entry in [7], in assay [8], in assay [9], in assay [10], in [11] and in assay [12] was “inactive” each time. Also, the Potency result in assay [14], in [15] and in assay [16] was “inactive” throughout. In assay [13], the compound was called inactive.
As for `C/C=C/c1cc(OC)c2c(c1)[C@@H](C)[C@H](c1ccc(O)c(OC)c1)O2`, the Potency result in assay [1], in assay [2], in [3], in [4], in assay [5] and in [6] was “inactive” each time. The Potency result in assay [7], in assay [8], in assay [10], in [11], in assay [12] and in [17] was “inactive” throughout. Further, the Potency result in assay [14], in assay [15] and in assay [16] was “inactive” each time. For the same compound, the result in assay [13] was inactive.
On to `O=C(O)CC1OC(=O)c2c(O)cccc21` (stereo unspecified), for which the Potency result in assay [1], in assay [2], in assay [3], in assay [4], in assay [5] and in assay [6] was “inactive” each time. For the same compound, the Potency result in [7], in [10], in assay [11], in assay [12], in assay [18] and in assay [14] was “inactive” each time. The Potency entry in [15] and in [16] was “inactive” each time. Further, the Potency in [8] was 13.2 nM (active). For the same compound, the compound was classed as inactive in [13].
Consider `C[C@H]1C[C@@H]([C@@H]2CC[C@]34O[C@H](CC[C@@]35C[C@H](C)C(=O)O5)CN24)OC1=O`, for which the Potency entry in assay [1], in [2], in [3], in assay [4], in assay [5] and in assay [19] was “inactive” throughout. Further, the Potency entry in [6], in assay [7], in [8], in assay [9], in assay [10] and in [11] was “inactive” throughout. Further, the Potency result in assay [12], in [18], in assay [17], in assay [14], in assay [15] and in assay [16] was “inactive” throughout. For the same compound, the outcome in assay [13] was inactive.
Regarding `CC1=CC2=C[C@H](C)C[C@@]23OC(=C(C)C3=O)CC(C)(C)/C=C/C1=O`, the Potency in assay [3] is 943 nM (active); in assay [4], 209 nM (active); in assay [5], 11800 nM (active); in assay [7], 2090 nM (active); in assay [8], 662 nM (active); in [9], 833 nM (active). Besides, the Potency in [10] was 933 nM (active); in assay [11] it was 265 nM (active); in [12], 5290 nM (active); in assay [18], 74.1 nM (active). For the same compound, the Potency result in assay [6] and in assay [16] was “inactive” each time.
Regarding `CC(=O)[C@@H]1[C@@H](O)C[C@H]2[C@]3(C)CC[C@H]4C(C)(C)CCC[C@]4(CO)[C@H]3C[C@H]3OC(=O)[C@@H]1[C@@]32C`, the Potency entry in assay [2], in assay [3], in [4], in [5], in assay [19] and in assay [6] was “inactive” throughout. For the same compound, the Potency entry in assay [7], in assay [8], in [9], in [10], in [11] and in [12] was “inactive” throughout. For the same compound, the Potency result in assay [18], in assay [17], in assay [15] and in assay [16] was “inactive” in each case. For the same compound, the outcome in assay [13] was inactive.
On to `O=Cc1ccc2n1C[C@@]1(C[C@H](O)[C@H](O)CO1)OC2`, for which, in [2], the Potency was 13300 nM (active). The Potency entry in [4], in [19], in [6], in assay [7], in assay [8] and in assay [9] was “inactive” in each case. In addition, the Potency entry in [10], in assay [11], in assay [12], in assay [18], in assay [14] and in [15] was “inactive” in each case. In addition, the Potency entry in [16] was “inactive”. In [13], the compound was called inactive.
